Laboratory results as given in the supplement of paper PMC6555819.

These sequences were tested on PPARg:RXRa DBDmut IVT, anti-RXR (DBD mutation: RXRa K156A/R161A, NR concentration 270 nM, RXRa partner concentration 90 nM) (assay: PBM binding z-score (relative to random genomic background probes); higher = stronger binding; sequences stand for … in GC…GCGATTGACAGCGTAGAATGAAGG).
Outline: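 Regression normalization was applied to scanned fluorescence from custom Agilent 4×180K protein-binding microarrays. Before scanning, arrays were incubated 1 h with ligand-free nuclear receptor dimers, and binding was detected with antibodies against each partner (one per run). Binding z-scores use the random background probes as reference.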

| Sequence | PBM binding z-score |
| --- | --- |
| CGTACAGGGTCAGCTAGGCCAGAGTAGGGACGGC | 1.75 |
| ACCGAAAGGTCGAGGTGAGTATAGAGAAAGGGAA | 0.771 |
| AATATTAGTTGACTTAGGGCAACCGATACGACGC | 0.114 |
| ACTAGCAGGCCAAGGGTCACTCCAGATTAGTCCG | 1.08 |
| ATCTCTAGGTAACAAAGTTCAGTGAATGCCGAAC | 3.03 |
| TCTAGCAGGCCAGAGGGTCACTTAAGAGGTACGG | 0.598 |
| TCTTGTAGATCATTAGAGGTTAAGAAAGTGCGCT | 1.84 |
| GCTAGTAGTTGAAAGGGCAACCGAATGATTCTCG | 0.195 |
| GCTCGGAGGACAAGGGCAGAGCTTTGTCCGTAGA | -0.664 |
| AGAATGAGGTTAAGATCATGGAAACAGAATACAT | 2.36 |
| AGTAGCAGGCCAAGTTTGGGTCACTCAAACAAAG | 0.369 |
| TCGAGTAGGTTACCAATGGGGCATTAAGCTTTCT | 2.97 |
| CCAACTAGGTCACGAAAGGTCAAAGTCGAATGAC | 8.35 |
| AGAATGAGGTTACCAAAGATCAGGGAAACGCTTG | 3.53 |
| ATCGAAAGGACGTGAGGTGAGTATACAGAAAGGC | -0.822 |
| TCTAGTTGGACACGGAGGTCACACACGACGGGTA | 1.98 |
| CTACCAAGGTGAACAAGGTCATTGATTACTATTC | 3.07 |
| CGAACTAGGTCATTGACAGGACAGTGAGTAGTAA | 8.17 |
| TCTTGTAGATCAACAGGAGGTTATGAAAGATCGA | 1.42 |
| ACTTACGGGTCATCGAGGTTATAGCACGCGTATA | 2.89 |

| Sequence | PBM binding z-score |
| --- | --- |
| GCTATCAGTTGAAAGGGCAACCGAATGATTCTCG | 0.18 |
| CGAACGAGGGCATGAGTTGATAGCGAATGCCGAT | 3.22 |
| TAGCCTAGGTCATGCGGGCCAGAATAGTGTCGGC | 1.69 |
| GCTAGTTGGTCAGTAAAAGGTCACAAACCGGTCG | 0.812 |
| CCTAGTTGGTCAAGGGCACACACGCTATAGGTAC | 1.1 |
| ACAGACGGGTGAGTGAAGGTAACTCAGCTGGACG | -0.0722 |
| CCTATTAGTTGACCATAAGGGCAACCTAAGCTCG | 0.374 |
| GGAACGAGGGCAAGTTGATACCAGAGTTTGATGG | 3.63 |
| CCTTACAGGTCACTCCAGGTTATAGCATCGGAGT | 4.37 |
| TTACCAAGGTGAAGGTTGTTGATCCCTCTGTAGA | 1.42 |
| TCAGATAGGTAAACAGGTGAAAGTCCGTAAGTTA | 2.93 |
| AGAATGAGGTTGAGATCAGGGAAACAGAATACAT | -0.749 |
| TCTCGGAGGACACGAAGGTCACAGCTTTCCAGAG | 1.84 |
| TCTCGGAGGACACGAAGGTCAGATCTTTCCAGAG | 1.59 |
| AGAACGAGGGCACGCGGAGTTGATAGCAGAGTAG | 4.28 |
| CCTCAGAGGACAGAAGGTCAGAGCTGTCCGCTTT | 0.0276 |
| TCTCGGAGGACACGAAGGTTAGAGCTTTCCAGAG | 0.921 |
| CGTTCAAGGTCAGAGAGGTCAGTGAATGCCGAGT | 3.67 |
| CTTGCTAGGTCATGGTCAGCTAATCTACAGTATG | 4.97 |
| CCTTACGGGTCTCGAGGTTATAGCACGACGAGCG | -0.507 |
